# Tau fibril ThT – blocks human tau fibril formation measured by thioflavin T; AID 1460; P10636; recombinant tau K18 P301L, heparin-induced fibrillization, ThT fluorescence; 2.1% of 270,000 active; Potency, µM (top dose mostly 57.4 µM), for the others: at the top dose activity, negative = inhibition, usual class: inhibitors; note: potency is the fitted concentration of half-maximal effect; nearly all actives have a fitted effect of over 55% in size
# Target sequence (P10636 561-689 P618L limits assumed): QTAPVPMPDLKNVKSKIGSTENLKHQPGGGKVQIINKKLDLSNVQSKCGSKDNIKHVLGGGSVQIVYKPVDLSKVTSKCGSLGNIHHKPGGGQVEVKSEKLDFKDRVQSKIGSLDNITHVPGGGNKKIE
#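 Recombinant human tau K18 fragment […] carrying P301L, 15 uM unlabeled plus 0.24 uM Alexa 594-labeled, was fibrillized with 20 uM heparin in 100 mM sodium acetate pH 7 for 6 hr at 37 C; 30 uM ThT fluorescence read after 1 hr.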
# Tau fluor counter – counter-screen for tau fibril formation inhibitors; tau K18 P301L (four-repeat tau fragment) Alexa594 fluorescence, heparin fibrillization; Potency, µM (titrated, usually from 57.7 µM), inactives show at the highest dose activity change, negative = decrease; 0.93% of 280,000 active; AID 1463; note: potency is the fitted concentration of half-maximal effect; nearly all actives have a fitted effect of over 55% in size
#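 Human K18 P301L tau (15 uM unlabeled plus 0.24 uM Alexa 594-labeled, final) in 100 mM sodium acetate pH 7 was mixed with compound and 20 uM heparin and incubated 6 hr at 37 C.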
# Tau fibril FP – inhibitors of human tau fibril formation; P10636; K18 P301L tau heparin fibrillization, Alexa594 FP, 6 h; Potency, µM (titrated, usually from 57.7 µM), for inactives: at the top dose activity, negative = inhibition, usual class: inhibitors; 0.39% of 280,000 active; note: potency is the fitted concentration of half-maximal effect; nearly all actives have a fitted effect of over 55% in size
#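 Steps: dispense K18 P301L tau (15 uM plus 0.24 uM Alexa 594 tracer, final) in pH 7 sodium acetate; add compound; add heparin (20 uM final); incubate 6 hr, 37 C; add ThT (30 uM final); after 1 hr ambient, read FP.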
# FBPA coupling cs – inhibits coupling enzyme system, counter-screen for aldolase hits; coupling enzyme system counterscreen, AmpLite Red fluorescence; activity change, negative = inhibition, % at 58.2 µM, hits read low; 0.67% of 290,000 active; AID 2472; in the data active = activity change below about -30%
#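 Counterscreen lacking aldolase: glyceraldehyde-3-phosphate coupling-enzyme reagent preincubated 10 min at RT with compound (at 57.5 uM final), then substrate/coupling system with AmpLite Red added; fluorescence read at 525/598 nm after 20 min RT.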
# Starred values were filed as active, the others as inactive; ? = inconclusive; · = not tested or not shown; ! = not active in a repeat; [ ] = another dose, or the depositor's remark. Compounds with a hit are over-represented: about 2.7% of the library has one in this group of screens. Unless noted, calls come from the whole dose curve; as a rule, active = well fitted curve in the direction sought with a large enough effect; inconclusive = small, poorly fitted or top-dose-only effect, or another doubt; inactive = no such curve, though single readings can be large; an effect the other way counts as inactive or inconclusive. % is set by controls: 0 for no effect and ±100 for the full control effect.
SMILES,Tau fibril ThT,Tau fluor counter,Tau fibril FP,FBPA coupling cs
COc1ccc(OC)c(/C=N/NC(=O)CC(=O)NCc2ccccc2)c1,-13.7%,-9.4%,-3.1%,-33.3*
COc1ccc2c(c1)CC/C(=C\C=C\c1ccccc1)C2=O,2.51µM*,-25.4%,-8.3%,-16.7
COc1ccc2c(c1)C(=NNc1ccc(C(=O)O)cc1)c1cc(OC)ccc1-2,·,·,·,-0.7
COC(=O)C(=Cc1cc(Br)c(OC)c(Br)c1)C(=O)OC,?,?,0.1%,3.3
CCSc1ncc(/C=N/Nc2ccc([N+](=O)[O-])cc2)n1C,0.891µM*,?,-11.7%,0.6
CCC(=O)Nc1nc(C)c(-c2csc(Nc3ccc(C(=O)O)cc3)n2)s1,·,·,·,-2.0
COc1ccc(C2CC(=O)N3CN(Cc4ccco4)CSC3=C2C#N)cc1 (stereo not drawn),25.1µM*,-23.2%,?,-21.2
CC(=O)N1CCC(N(C(=O)Nc2ccc(C)c(F)c2)C(C)C)CC1,13.1%,2.2%,?,·
Cc1ccc2nc(-c3ccc(Cl)c(NC(=O)c4ccc5c(c4)OCCO5)c3)oc2c1,-6.7%,-13.2%,-4.7%,·
CCOC(=O)Cc1csc(N/N=C/c2cccc([N+](=O)[O-])c2)n1,·,·,·,-2.2
COc1cc(NC(=O)Cn2cc(S(=O)(=O)N3CCC(C)CC3)c3ccccc3c2=O)cc(OC)c1OC,-14.4%,?,?,·
O=C(Nc1ccccc1)Nc1csc2ccccc12,?,11.2µM*[quencher],?,-4.5
O=C(Nc1ccccc1)Nc1cc(OCC(F)(F)F)cc(OCC(F)(F)F)c1,-15.3%,?,11.2µM*,-4.9
COc1ccc(OC)c(C(=O)CSc2nc3cccnc3n2C)c1,-3.4%,-0.1%,2.0%,-40.4*
Cc1ccc(-n2ncc3c(Nc4ccc5c(c4)OCCO5)ncnc32)cc1Cl,?,?,-15.1%,·
O=Cc1[nH]c2ccccc2c1N(C(=O)CCl)c1ccc([N+](=O)[O-])cc1,15.8µM*,?,?,-1.5
O=C(Nc1cccc(C(=O)N2CCN(c3ccc(Cl)cc3)CC2)c1)c1nsc2ccccc12,-11.4%,-12.9%,-1.8%,·
Cc1ccc(-c2nc(-c3cccs3)c(-c3cccs3)[nH]2)cc1,-10.4%,?,7.3%,·
O=C1C2=C(c3ccccc31)[N+](=O)[C@@H]1CCCC[C@@H]1N2[O-],?,-18.1%,?,-45.2*
O=[N+]([O-])c1ccc(Cl)c2c1C1C=CCC1C(c1ccccn1)N2 (stereo not drawn),25.1µM*,?,?,-16.4
O=[N+]([O-])c1cc(S(=O)(=O)C(F)(F)F)ccc1Sc1nc2ccccc2s1,15.8µM*,12.6µM*[quencher],-12.5%,-1.9
CCCCC/C=C/C=C1/C(=O)C=C[C@@H]1C/C=C\CCCC(=O)O,15.8µM*!,-4.2%,?,3.0
Cc1ccccc1CNC(=O)CCCn1c(=O)c2cccn2c2ccccc21,1.6%,-5.6%,-6.1%,·
O=C(CNc1ccc2ccccc2c1)N/N=C/c1ccc(OC(=O)/C=C/c2ccco2)cc1,5.01µM*,7.08µM*[quencher],-13.3%,0.2
COc1cccc(C2=NN(C(C)=O)C(c3cn(-c4ccccc4)nc3-c3cccs3)C2)c1 (stereo not drawn),-8.4%,-9.3%,3.0%,·
SMILES,Tau fibril ThT,Tau fluor counter,Tau fibril FP,FBPA coupling cs
CC1(OC(=O)C2CCCC2)C(=O)C=C2C=C(c3ccsc3)N(CC3CC3)C=C2C1=O (stereo not drawn),?,-11.5%[11.6 µM],-1.0%[11.6 µM],-34.5*!
Cc1ccc(NC(=O)C2CCCN2S(=O)(=O)c2cccc3cccnc23)cc1C (stereo not drawn),?,-20.7%,-2.3%,·
COc1ccc(NC(=O)CSc2nc(N)c(C(=O)Nc3ccc(N(C)C)cc3)s2)cc1,2.51µM*,?,14.7%,1.1
N#C/C(=C\Nc1ccc2cn[nH]c2c1)c1nc(-c2ccc(Cl)cc2)cs1,?,?,-16.9%,-35.2*
COc1ccccc1CN1CCCC2(CCN(S(=O)(=O)c3ccccc3)CC2)C1,·,·,·,0.7
CCOc1ccc(N2C(=O)CS/C2=C(\C(Cl)=C(Cl)Cl)[N+](=O)[O-])cc1,15.8µM*,?,?,-1.6
Cc1ccc(NC(=S)NNC(=S)Nc2cccc(C(F)(F)F)c2)cc1,·,14.1µM*[quencher],?,-0.7
CC(C)Oc1ccc(CNC(=O)C2CCCCN2S(=O)(=O)c2ccc(F)cc2)cc1 (stereo not drawn),5.4%,-7.4%,6.7%,·
O=C1c2ccccc2C(=O)N1c1cccc(-c2csc(Nc3ccc4c(c3)OCO4)n2)c1,8.91µM*,7.94µM*[quencher],?,-1.9
CC(C(=O)O)N1C(=O)/C(=C/c2cccn2C)SC1=S (stereo not drawn),17.8µM*,-7.8%,0.2%,14.5
O=C1/C(=C/c2ccncc2)SC(=S)N1Cc1ccccc1,?,-24.1%,-0.8%,-3.4
CN1C=CC2=C(C#N)C(N)C(C#N)(C#N)[C@H](c3ccccc3)[C@H]2C1 (stereo partly drawn),?,-18.1%,?,-30.0*
CCOc1ccc(C2=C(C(=O)CC)Sc3nncn3N2C(=O)CC)cc1,3.16µM*,-28.6%,-13.5%,·
COc1cccc(NC(=O)C/C(C)=N/NC(=O)c2ccccc2Cl)c1,·,-4.6%,-2.8%,-1.1
O=C(Nc1ccc(O)cc1)C1CC=CCC1 (stereo not drawn),25.1µM*,28.2µM*[quencher],?,-8.7
Oc1ccc(N2CCN(c3nc(-c4cccs4)nc4ccccc34)CC2)cc1,·,14.1µM*[quencher],5.3%,4.0
CCOc1ccc(C(=O)Nc2ccc3nc(N4CCN(CC)CC4)cc(C)c3c2)cc1,·,·,·,1.1
O=C(Nc1ccccc1C(=O)N1CCCC1)c1ncoc1-c1cccc(Cl)c1,·,·,·,0.4
COc1ccc2c(c1)C(=NN)c1cc(OC)ccc1-2,10µM*,?,0.3%,·
CC1CCN(S(=O)(=O)c2ccc(NC(=O)c3ccccc3F)cc2)CC1,·,·,·,-1.2
O=C(NNc1nc(-c2ccc(Cl)cc2)cs1)c1ccco1,?,?,-14.0%,2.3
Cc1ccc(CNC(=O)C2CCCN(c3nnc(-n4c(C)ccc4C)s3)C2)cc1 (stereo not drawn),?,-7.6%,-13.5%,·
CCOC(=O)c1cnc2c(-c3ccccc3)c(C)nn2c1N,?,-10.4%,-0.3%,2.9
Cc1ccc(NC(=O)C2CCCN(S(=O)(=O)c3ccc4c(c3)CCCC(=O)N4)C2)cc1N(C)C (stereo not drawn),-5.8%,-14.6%,2.2%,·
C/C(CC(=O)Nc1ccc(Cl)c(C(F)(F)F)c1)=N\NC(=O)c1cc2ccccc2cc1O,12.6µM*,15.8µM*[quencher],-5.2%,-2.1
CCCCC1=CC2=C(c3ccco3)C(=O)C(C)(OC(=O)c3ccc(Cl)nc3)C(=O)C2=CO1 (stereo not drawn),-12.8%,-7.1%,4.7%,3.3
COc1cccc(CNS(=O)(=O)c2ccc(S(=O)(=O)N3CCCC3)cc2)c1,-0.2%,3.7%,10.2%,-53.4*
COc1ccc(NC(=O)Nc2cccc(OCc3cc(=O)n4cccc(C)c4n3)c2)c(OC)c1,?,7.08µM*[quencher],?,·

# Screening data from PubChem.
